Measured values published in PubChem BioAssay.

Target: Alpha-2C adrenergic receptor (Homo sapiens) (UniProt P18825)
Assay: modulators of alpha2C/GIRK thallium flux, primary screen, cell-based, HEK293 alpha2C/GIRK1/2 (AID 624;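 active = fluorescence slope after compound addition differing from the mean of all screened samples at 99.7% confidence, in either direction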;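 note: slope of fluorescence ratio to pre-addition baseline per second over 15 to 24 s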)
Details: thallium flux BTC fluorescence, at 10 µM, actives lie on both sides

Chain of Alpha-2C adrenergic receptor (Homo sapiens) (P18825 whole entry, looked up): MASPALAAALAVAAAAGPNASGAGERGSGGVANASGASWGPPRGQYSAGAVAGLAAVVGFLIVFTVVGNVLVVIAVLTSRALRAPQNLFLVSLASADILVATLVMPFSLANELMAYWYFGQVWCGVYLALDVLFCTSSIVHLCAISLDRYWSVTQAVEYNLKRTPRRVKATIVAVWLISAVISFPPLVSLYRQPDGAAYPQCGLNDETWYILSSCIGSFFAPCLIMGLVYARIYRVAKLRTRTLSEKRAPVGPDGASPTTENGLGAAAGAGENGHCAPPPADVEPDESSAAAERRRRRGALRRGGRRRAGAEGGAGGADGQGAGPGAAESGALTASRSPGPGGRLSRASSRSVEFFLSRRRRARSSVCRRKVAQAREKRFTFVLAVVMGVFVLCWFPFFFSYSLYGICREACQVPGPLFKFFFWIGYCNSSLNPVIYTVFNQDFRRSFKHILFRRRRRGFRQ

slope, inactive:
Cc1ccc(N(C(C)C(=O)Nc2ccc(S(=O)(=O)N3CCOCC3)cc2)S(C)(=O)=O)cc1 (stereo not given) 0.00486
c1ccc(N2CCN(Cc3cn4cccnc4n3)CC2)cc1 0.00602
Oc1ccc(N2CCN(C(c3ccncc3)c3nnnn3C3CCCC3)CC2)cc1 (stereo not given) 0.00598
COC(=O)[C@H](C)NC(=O)Nc1cccc(C(F)(F)F)c1 0.00446
CCCCNC(=O)c1nc2ncc(Br)cn2n1 0.00578
CCN1CCN(C(c2cccs2)C(C)NC(=O)c2ccccc2)CC1 (stereo not given) 0.00664
COc1ccc(C2C(C#N)=C(N)Oc3cc4c(cc32)OCO4)cc1 (stereo not given) 0.00586
CCn1c(=O)c(C(=O)NCc2ccc(OC)cc2)c(O)c2ccccc21 0.00899
CCOC(=O)c1ccccc1NC(=O)c1ccc2c(=O)n3c(nc2c1)CCCCC3 0.00636
CN(CCc1ccccn1)c1ncnc2[nH]ncc12 0.0053
CN(C(=O)c1cc2sccc2n1C)C1CCCCC1 0.00503
COc1ccc(-n2c(SCC(=O)N3CCCCC3C)nnc2-c2cccnc2)cc1 (stereo not given) 0.00523
CCn1nnc(NC(=O)c2ccccc2Br)n1 0.00604
CC(=O)N1CCN(c2ccc(S(=O)(=O)N3CCCCC3)cn2)CC1 0.00522
CC1CCN(C(=O)CSCC(=O)Nc2nc(-c3cccs3)cs2)CC1 0.00893
Cn1cnc2c1c(=O)n(Cc1cccc(Br)c1)c(=O)n2C 0.00734
O=C(NC1CCCCC1)C1CCCN1C(=O)NCc1ccccc1 (stereo not given) 0.00543
CCOC(=O)c1ccc(NC(=O)COc2ccc(-n3cnnn3)cc2)cc1 0.00538
Cc1cc(C)c2c(=O)n(CC(=O)NCCCN3CCOCC3)sc2n1 0.00687
Cc1cccc2sc(NC(=O)CN(C)S(=O)(=O)c3cccs3)nc12 0.00346
CCCc1nc(NCc2ccncc2)c2nnn(Cc3ccccc3F)c2n1 0.00544
O=S1(=O)CCC(NS(=O)(=O)/C=C/c2ccccc2)C1 (stereo not given) 0.00742
O=C(NCC1CCCO1)C1CCCN(S(=O)(=O)c2cccc3nsnc23)C1 (stereo not given) 0.00536
COc1ccccc1NC(=O)N(C1CCCC1)C1CCN(C(C)=O)CC1 0.00578
O=C1NC(Cc2c[nH]c3ccccc23)C(=O)N1CCOc1ccccc1 (stereo not given) 0.00422
COC(=O)C(C)Sc1nnc2n(-c3cccc(C)c3)c(=O)c3c4c(sc3n12)CCCC4 (stereo not given) 0.00585
COc1ccc2[nH]c(=O)c(CN(CC3CCCO3)C(=O)Nc3ccc(F)cc3)cc2c1 (stereo not given) 0.00737
Cc1nc2ccccc2c2oc(C(=O)NCC3COc4ccccc4O3)cc12 (stereo not given) 0.00744
CCN(Cc1cc2ccccc2[nH]c1=O)S(=O)(=O)c1ccccc1 0.00647
CC(=O)NC(=O)NC1CSCC1OC(C)=O (stereo not given) 0.00811
COc1ccc(S(=O)(=O)NCC(c2cccnc2)N2CCN(c3ccc(F)cc3)CC2)cc1C (stereo not given) 0.00574
COCCn1c(CN2CCN(c3cccc(Cl)c3)CC2)nc2c1c(=O)n(C)c(=O)n2C 0.00601
CC1(C)CC(CCNC(=O)c2ccco2)CC(C)(C)N1 0.00616
O=C1c2ccccc2C(=O)N1C/C=C/c1ccccc1 0.0051
CCn1c(SCc2cccc(C(F)(F)F)c2)nnc1-c1ccco1 0.00568
c1ccc(-c2nnc(CSc3nncs3)o2)cc1 0.00275
Cc1ccc(C)c(N2CCN(S(=O)(=O)c3ccc4c(c3)OCCO4)CC2)c1 0.00722
CCOc1cccc(-n2nnnc2-c2ccc(OC)cc2)c1 0.00569
CCOC(=O)C1CCCN(C(=O)c2ccc(CS(=O)(=O)c3ccc(Br)cc3)o2)C1 (stereo not given) 0.00523
C=CCSC1=C(C#N)C(c2ccccc2Cl)CC(=O)N1 (stereo not given) 0.0048

Test system: not listed separately
Assay: inhibitors of Sendai virus-induced IRF3 signaling, primary screen, TLR/RLR signaling modifier project, cell-based, Sendai virus stimulus, luciferase, 10K MLSCN set (AID 602276);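 note: firefly luciferase from ISG56 promoter only with Renilla not read in this screen; 0% = Sendai virus plus DMSO and 100% = medium plus DMSO without virus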
Details: HEK293 RL24 IRF3 luciferase reporter, at 10 µM, hits give high values

inhibition, inactive:
Cc1ccc(N(C(C)C(=O)Nc2ccc(S(=O)(=O)N3CCOCC3)cc2)S(C)(=O)=O)cc1 (stereo not given) 5.72%
c1ccc(N2CCN(Cc3cn4cccnc4n3)CC2)cc1 8.99%
Oc1ccc(N2CCN(C(c3ccncc3)c3nnnn3C3CCCC3)CC2)cc1 (stereo not given) 17%
COC(=O)[C@H](C)NC(=O)Nc1cccc(C(F)(F)F)c1 -11.9%
CCCCNC(=O)c1nc2ncc(Br)cn2n1 12.8%
CCN1CCN(C(c2cccs2)C(C)NC(=O)c2ccccc2)CC1 (stereo not given) 8.51%
COc1ccc(C2C(C#N)=C(N)Oc3cc4c(cc32)OCO4)cc1 (stereo not given) -6.84%
CCn1c(=O)c(C(=O)NCc2ccc(OC)cc2)c(O)c2ccccc21 14.7%
CCOC(=O)c1ccccc1NC(=O)c1ccc2c(=O)n3c(nc2c1)CCCCC3 2.48%
CN(CCc1ccccn1)c1ncnc2[nH]ncc12 -24.6%
CN(C(=O)c1cc2sccc2n1C)C1CCCCC1 -56.2%
COc1ccc(-n2c(SCC(=O)N3CCCCC3C)nnc2-c2cccnc2)cc1 (stereo not given) 6.12%
CCn1nnc(NC(=O)c2ccccc2Br)n1 -19.8%
CC(=O)N1CCN(c2ccc(S(=O)(=O)N3CCCCC3)cn2)CC1 6.79%
CC1CCN(C(=O)CSCC(=O)Nc2nc(-c3cccs3)cs2)CC1 4.81%
Cn1cnc2c1c(=O)n(Cc1cccc(Br)c1)c(=O)n2C 14.2%
O=C(NC1CCCCC1)C1CCCN1C(=O)NCc1ccccc1 (stereo not given) 5.02%
CCOC(=O)c1ccc(NC(=O)COc2ccc(-n3cnnn3)cc2)cc1 1.41%
Cc1cc(C)c2c(=O)n(CC(=O)NCCCN3CCOCC3)sc2n1 10.4%
Cc1cccc2sc(NC(=O)CN(C)S(=O)(=O)c3cccs3)nc12 -1.84%
CCCc1nc(NCc2ccncc2)c2nnn(Cc3ccccc3F)c2n1 9.12%
O=S1(=O)CCC(NS(=O)(=O)/C=C/c2ccccc2)C1 (stereo not given) 4.67%
O=C(NCC1CCCO1)C1CCCN(S(=O)(=O)c2cccc3nsnc23)C1 (stereo not given) 0.526%
COc1ccccc1NC(=O)N(C1CCCC1)C1CCN(C(C)=O)CC1 12.4%
O=C1NC(Cc2c[nH]c3ccccc23)C(=O)N1CCOc1ccccc1 (stereo not given) 13.6%
COC(=O)C(C)Sc1nnc2n(-c3cccc(C)c3)c(=O)c3c4c(sc3n12)CCCC4 (stereo not given) -16%
COc1ccc2[nH]c(=O)c(CN(CC3CCCO3)C(=O)Nc3ccc(F)cc3)cc2c1 (stereo not given) -18.3%
Cc1nc2ccccc2c2oc(C(=O)NCC3COc4ccccc4O3)cc12 (stereo not given) 9.7%
CCN(Cc1cc2ccccc2[nH]c1=O)S(=O)(=O)c1ccccc1 12.2%
CC(=O)NC(=O)NC1CSCC1OC(C)=O (stereo not given) 11%
COc1ccc(S(=O)(=O)NCC(c2cccnc2)N2CCN(c3ccc(F)cc3)CC2)cc1C (stereo not given) 13.6%
COCCn1c(CN2CCN(c3cccc(Cl)c3)CC2)nc2c1c(=O)n(C)c(=O)n2C 12.7%
CC1(C)CC(CCNC(=O)c2ccco2)CC(C)(C)N1 12%
O=C1c2ccccc2C(=O)N1C/C=C/c1ccccc1 21.6%
CCn1c(SCc2cccc(C(F)(F)F)c2)nnc1-c1ccco1 13.2%
c1ccc(-c2nnc(CSc3nncs3)o2)cc1 -21.1%
Cc1ccc(C)c(N2CCN(S(=O)(=O)c3ccc4c(c3)OCCO4)CC2)c1 10.2%
CCOc1cccc(-n2nnnc2-c2ccc(OC)cc2)c1 43%
CCOC(=O)C1CCCN(C(=O)c2ccc(CS(=O)(=O)c3ccc(Br)cc3)o2)C1 (stereo not given) 4.84%
C=CCSC1=C(C#N)C(c2ccccc2Cl)CC(=O)N1 (stereo not given) 25.7%
